The values below come from PubChem BioAssay (Tox21).

Records with an inconclusive call do not appear. Activity calls are given as the source filed them. Calls follow the shape of the dose curve; as a rule, active = well fitted cell-killing curve with a large enough effect in the repeat runs; inconclusive = weak or mixed curves, or effect the other way; inactive = flat fitted curve, though single readings scatter.
% is scaled to controls: 0 for no effect and ±100 for the full control effect.

The nature of this experiment: qHTS RealTime-Glo MT Cell Viability Assay in HepG2 cells - 40 hour (AID 1224870). Also: nearly all actives have a fitted effect of over 50% in size. As to conditions: RealTime-Glo luminescence; series mostly up to 76.8 µM; activity change, negative = cytotoxic: at the top concentration. An excerpt:
National Center for Advancing Translational Sciences [NCATS]
NIH Chemical Genomics Center [NCGC]
U.S. Environmental Protection Agency [EPA]
National Institutes of Environmental Health Sciences [NIEHS]
National Toxicology Program [NTP]
U.S. Food and Drug Administration [FDA]
Measure of cell viability is critical in the cell-base assay. Analysis of cell viability is necessary for the characterization of cell responses to cytotoxic drugs and environmental stress. A RealTime-Glo MT Cell Viability Assay to monitor cell viability in real time of continues cell culture during 40 hours of compound treatment was used to screen Tox21 10K library compounds in HepG2 cells. The RealTime-Glo MT Cell Viability Assay is a nonlytic, homogeneous, bioluminescent method to measure cell viability in real time using a simple, plate-based method. The assay involves adding NanoLuc luciferase and a cell-permeant prosubstrate to cells in culture. Viable cells reduce the proprietary prosubstrate to generate a substrate for NanoLuc luciferase. This substrate diffuses from cells into the surrounding culture medium, where it is rapidly used by the NanoLuc Enzyme to produce a luminescent signal. The signal correlates with the number of viable cells, making the assay well suited for cytotoxicity studies.
Tox21 Assay Protocol Summary:
The mixture of HepG2 cell suspension and reagents were dispensed at 600cells/6 ul/well in 1536-well tissue culture treated black solid bottom plates using a Multidrop dispenser. After the assay plates were incubated at a 37 C/5% CO2 incubator for 5 hours, 23 nL of compounds dissolved in DMSO, positive and negative controls was transferred to the assay plate by a pintool work station. The plates were incubated at 37 C for 40 hours. The luminescence intensity were measured at 0h, 8h, 16h, 24h, 32h and 40h time points using ViewLux plate reader during compound treatment.
In general terms: Quantitative high-throughput screening tests each substance at several concentrations.
In the case of `O=C(O)CCSSCCC(=O)O`, the “activity change, negative = cytotoxic” value was 2.33% (inactive).

As for `COCCOCCOCCOCCO`, the “activity change, negative = cytotoxic” value was -0.266% (inactive).

For `CCCCCCCCSCC`, the “activity change, negative = cytotoxic” value was -0.149% (inactive).

For the compound `O=C1CC(c2ccc(Cl)cc2)CC(=O)N1`, the “activity change, negative = cytotoxic” value is 0.787% [at 35.3 µM] (inactive).

Turning to `OCCCCC(O)CO` (stereo not given), the “activity change, negative = cytotoxic” value was 0.117% (inactive).

`CC(C)C[C@H](NC(=O)CNC(=O)[C@H](Cc1ccc(O)cc1)NC(=O)[C@H](CO)NC(=O)[C@H](Cc1c[nH]c2ccccc12)NC(=O)[C@H](Cc1cnc[nH]1)NC(=O)[C@@H]1CCC(=O)N1)C(=O)N[C@@H](CCCN=C(N)N)C(=O)N1CCC[C@H]1C(=O)NCC(N)=O` (stereo in doubt): the “activity change, negative = cytotoxic” value was -4.28% [at 35.3 µM] (inactive).

Consider `CC/C=C\CC1=C(C)CCC1=O`, for which the “activity change, negative = cytotoxic” value is -5.46% (inactive).

For `c1ccc2c(c1)ccc1c3ccccc3ccc21`, the “activity change, negative = cytotoxic” value is -4.77% [at 35.3 µM] (inactive).

With `COc1ccc2nc(SCc3ncc(C)c(OC)c3C)[nH]c2c1`, the “activity change, negative = cytotoxic” value was -1.95% [at 35.3 µM] (inactive).

On to `BrCc1cccc(Oc2ccccc2)c1`, for which the “activity change, negative = cytotoxic” value is -1.47% (inactive).

Consider `CC(=O)c1ccc2c(c1)Cc1ccccc1-2`, for which the “activity change, negative = cytotoxic” value was -5.46% (inactive).

Consider `CCCCCCCCC1CCC(=O)O1` (stereo not given), for which the “activity change, negative = cytotoxic” value is 1.04% (inactive).

Turning to `NCCS`, the “activity change, negative = cytotoxic” value is -0.62% [at 35.3 µM] (inactive).

As for `CCOc1cc([N+](=O)[O-])c(OCC)cc1N1CCOCC1`, the “activity change, negative = cytotoxic” value was -5.78% (inactive).

Take `COc1ccc(OC)c(Cl)c1`: the “activity change, negative = cytotoxic” value was 0.362% (inactive).

As for `COc1ccc(Br)c(C)c1`, the “activity change, negative = cytotoxic” value is -3.21% (inactive).

As for `CCOC(=O)CC(=O)c1ccccc1`, the “activity change, negative = cytotoxic” value was -0.0244% (inactive).

Take `CCCCNC1CC(C)(C)NC(C)(C)C1`: the “activity change, negative = cytotoxic” value is 0.992% (inactive).

As for `COP(=O)(OC)OC(c1ccc(Cl)cc1)P(=O)(OC)OC` (stereo not given), the “activity change, negative = cytotoxic” value is 1.12% [at 35.3 µM] (inactive).

Regarding `O=C(O)C(=O)Cc1ccccc1`, the “activity change, negative = cytotoxic” value was -1.1% (inactive).

In the case of `C[C@H](CCC(=O)O)[C@H]1CC[C@H]2[C@@H]3C(=O)C[C@@H]4CC(=O)CC[C@]4(C)[C@H]3CC(=O)[C@]12C`, the “activity change, negative = cytotoxic” value was 1.35% [at 35.3 µM] (inactive).

Consider `C=CC(OCC)OCC`, for which the “activity change, negative = cytotoxic” value is -3.42% (inactive).

Turning to `C[Si](C)(C)C`, the “activity change, negative = cytotoxic” value was 12.1% (inactive).

On to `O=C1c2ccccc2C(=O)c2cc(S(=O)(=O)O)ccc21`, for which the “activity change, negative = cytotoxic” value is 3.53% (inactive).

`Nc1ncnc(Nc2ccccc2)n1`: the “activity change, negative = cytotoxic” value is 2.74% [at 35.3 µM] (inactive).

`O=C1O[C@@H]2[C@@H](O)[C@H](O)O[C@@H]2[C@H]1O`: the “activity change, negative = cytotoxic” value is 0.537% (inactive).

On to `CC(C)(C)c1n[nH]c(=S)n(N)c1=O`, for which the “activity change, negative = cytotoxic” value was 0.282% (inactive).

For `Cc1cccc(C)c1OCC(C)N` (stereo not given), the “activity change, negative = cytotoxic” value is -2.61% [at 35.3 µM] (inactive).

Regarding `CCCCOC(=O)c1ccccc1`, the “activity change, negative = cytotoxic” value is 0.603% (inactive).

Take `C[Si](C)=O`: the activity change, negative = cytotoxic was -3.86% [at 6.97 µM] (inactive).

Consider `CN(C)c1ccc(C=O)cc1`, for which the “activity change, negative = cytotoxic” value was 1.8% (inactive).

For `OCCN(CCO)c1cccc(Cl)c1`, the “activity change, negative = cytotoxic” value is -1.11% (inactive).

On to `COc1cc2c(cc1OC)[C@@H]1CC(=O)[C@@H](CC(C)C)CN1CC2`, for which the “activity change, negative = cytotoxic” value was 0.572% [at 35.3 µM] (inactive).

As for `CC(C)C(=O)OCCc1ccccc1`, the “activity change, negative = cytotoxic” value was 0.22% (inactive).

Consider `C=C(C)C(=O)OCC(C)(C)COC(=O)C(=C)C`, for which the “activity change, negative = cytotoxic” value was 2.17% (inactive).

Take `Cc1ccccc1N=O`: the “activity change, negative = cytotoxic” value is 0.6% (inactive).

Take `NCCN1CCOCC1`: the “activity change, negative = cytotoxic” value is 0.923% (inactive).

Take `CCOCCOCCOCC`: the “activity change, negative = cytotoxic” value was 2.61% (inactive).

As for `COc1ccc2c(c1)C(=O)N(CCc1ccc(S(=O)(=O)NC(=O)NC3CCCCC3)cc1)C(=O)C2(C)C`, the “activity change, negative = cytotoxic” value was 0% [at 35.3 µM] (inactive).

As to `CCOCCOC(=O)/C=C/c1ccc(OC)cc1`, the “activity change, negative = cytotoxic” value was -1.93% [at 35.3 µM] (inactive).
